Among the data in PubChem BioAssay are growth inhibition and outcome values, retold here.

For some assays here: Results with a measured potency or affinity are listed apart. Active and inactive are the calls of the source. Unless noted, no cut-off is given here; in the data, nearly all actives have IC50 up to about 0.98 µM.

Test system in the first test: not listed separately
Kind of test: inhibition of 3D7 malaria parasite growth – strain 3D7 (AID 2306; call rule not given here;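 note: 0% = DMSO wells and 100% = chloroquine plus artemisinin control wells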). The settings on record: P. falciparum 3D7 erythrocytic growth, LDH absorbance, 72 h; at 2 µM; hits give high values.
On to `CC1(C)N=C(N)N=C(N)N1OCCc1ccc(N)cc1`, for which the growth inhibition is 93% (active).

`Cc1ccc(C(C(=O)Nc2ccc(N3CCNCC3)c(Cl)c2)c2ccccc2)cc1` (stereo not given): the growth inhibition is 97% (active).

Consider `Cc1ccc2[nH]c3ccccc3c(=O)c2c1`, for which the growth inhibition is 93% (active).

In the case of `COc1ccc2nccc(N3CCCN(CCNCc4ccc5c(n4)NC(=O)CS5)CC3)c2n1`, the growth inhibition was 100% (active).

For the compound `O[C@@H](c1cccc2ccccc12)[C@@H]1CN(CCc2ccccc2)CC[C@@]1(O)c1ccccc1`, the growth inhibition was 99% (active).

Take `CC(C)(C)c1cc(NC(=O)c2ccc(Cl)c([N+](=O)[O-])c2)cc(C(C)(C)C)c1`: the growth inhibition was 93% (active).

For the compound `Cc1cc(N[C@@H](Cc2ccccc2)C(=O)NCCOc2ccccc2)nc(NCCc2ccccc2)n1`, the growth inhibition was 101% (active).

With `N#Cc1ccc(N2CCN(Cc3ccc(-c4ccc(-c5nc6ccc(F)cc6[nH]5)s4)cc3)CC2)nc1`, the growth inhibition was 100% (active).

Consider `COc1ccc2nccc(NC(=O)C3(O)CCC(NCc4ccc5c(c4)NCCS5)CC3)c2n1` (stereo not given), for which the growth inhibition was 93% (active).

As for `Cc1cccc(-n2nc(C)c3c2NC(=O)CC3C(=O)c2ccc(Cl)s2)c1` (stereo not given), the growth inhibition is 92% (active).

As to `COc1ccc(C=NNc2cc(C)nc3c(C)cccc23)c2ccccc12`, the growth inhibition is 102% (active).

`NC(=NCCCCC1CCCCC1)c1cccc(C(N)=NCCCCC2CCCCC2)n1`: the growth inhibition is 100% (active).

For `CC(C)c1ccc(CN2CCC(CNC(=O)c3cc(-c4cccc(Cl)c4)cs3)C2)cc1` (stereo not given), the growth inhibition was 99% (active).

For `OC1CCN(c2cc(-c3ccccn3)nc(-c3ccccn3)n2)CC1`, the growth inhibition is 83% (active).

Regarding `Cc1cc(N[C@@H](Cc2ccccc2)C(=O)Nc2ccccc2)nc(NCCc2ccccc2)n1`, the growth inhibition was 101% (active).

With `CN1CCCC1CCNCc1cccc(-c2cnc(N(C)C3CCCCC3)nc2)c1` (stereo not given), the growth inhibition was 99% (active).

For `c1ccc(CN2CCCN(c3ccc4c(c3)CCN(Cc3ccc(-c5ncc[nH]5)cc3)CC4)CC2)cc1`, the growth inhibition was 100% (active).

As for `N#Cc1ccc(-c2ccc(C(=O)NCCCCN3CCC(c4ccc5c(c4OCC(N)=O)CCCC5)CC3)cc2)cc1`, the growth inhibition was 87% (active).

Take `CC(C)CNCc1cccc(-c2cccc(CN(CCCN3CCN(C)CC3)C(=O)Nc3ccccc3)c2)c1`: the growth inhibition was 95% (active).

Take `O=C(NCCCCN1CCC(c2ccc3c(c2OCc2ccncc2)CCCC3)CC1)c1ccc(-c2ccc(C(F)(F)F)cc2)cc1`: the growth inhibition is 101% (active).

With `O=C(C=Cc1ccc(Br)cc1)N1CCC(CCN2CCC(c3c[nH]c4ccccc34)CC2)CC1`, the growth inhibition was 98% (active).

Consider `CC(=O)c1c(Cc2ccccc2Cl)c[nH]c1C`, for which the growth inhibition was 95% (active).

As for `CN(C)CCOc1cc(NC(=O)Nc2ccc(-c3ccccc3)cc2Cl)ccc1I`, the growth inhibition was 102% (active).

For `CCOc1ccccc1CCNCC1CCN(CC2CCCCC2)CC1`, the growth inhibition is 84% (active).

For the compound `c1ccc2c(c1)CN(CC1CC1)CC1(CCN(Cc3c[nH]c4cnccc34)CC1)O2`, the growth inhibition was 101% (active).

As for `O=C(Nc1ccccc1C(F)(F)F)Nc1nn(Cc2c(F)cccc2Cl)cc1Br`, the growth inhibition is 100% (active).

For the compound `CN1CCN(c2ccnc3ccc(NC(=O)Nc4cccc5c(-c6ccncc6)cccc45)cc23)CC1`, the growth inhibition was 100% (active).

Turning to `O=C(COc1cccc([N+](=O)[O-])c1)Nc1ccc(-c2nc3ccccc3[nH]2)cc1`, the growth inhibition is 99% (active).

For `Cc1cccc2[nH]c(-c3ccc(-c4cccc(NC(=O)c5cnn6cccnc56)c4)cc3)nc12`, the growth inhibition is 91% (active).

In the case of `O=C(C=Cc1ccc(F)cc1)N1CCN(S(=O)(=O)c2ccc(Cl)cc2)CC1`, the growth inhibition is 91% (active).

For `CCN(CC)c1ccc(C(=O)Cn2ccc(=N)cc2)cc1`, the growth inhibition was 84% (active).

As to `COc1ccc2nc(C)cc(Nc3ccc(Oc4ccc5ccccc5c4Cl)c(Cl)c3)c2c1`, the growth inhibition was 100% (active).

For `COc1cccc(NC(=O)Nc2ccc(Nc3nc(C)cc(N(C)C)n3)cc2)c1`, the growth inhibition was 101% (active).

For `CC(C)Cc1nc(N2CCOCC2)c2nnn(Cc3ccccc3)c2n1`, the growth inhibition was 98% (active).

For the compound `O=C([C@@H]1CCCCN1c1ccc([N+](=O)[O-])c2ccccc12)N1CCN(c2ncccn2)CC1`, the growth inhibition was 97% (active).

For `CN1CCC(N2CCN(c3ccc4c(=O)nc(CCc5cccc(F)c5F)n(CC(=O)N(C)Cc5ccc(-c6ccc(C(F)(F)F)cc6)cc5)c4n3)CC2)CC1`, the growth inhibition is 100% (active).

Regarding `O=C(/C=C/c1ccc(Cl)c(Cl)c1)NCCCCCN1CCCC(C(=O)Nc2ccc(Cl)cc2)C1` (stereo not given), the growth inhibition was 98% (active).

Take `COCCN1CCC(NCC(C)(C)c2nc(-c3ccc(Cl)c(O)c3)c(-c3ccncc3)[nH]2)CC1`: the growth inhibition is 102% (active).

As to `CC(Nc1ncc(-c2ccsc2)c(-c2nccs2)n1)c1ccc2c(c1)OCCO2` (stereo not given), the growth inhibition is 81% (active).

Regarding `CC1CC(NCCCNc2cc(=O)c3ccccc3[nH]2)c2c1cc(Cl)c(Cl)c2Cl` (stereo not given), the growth inhibition is 98% (active).

A further test deals with Calcium-dependent protein kinase 1 (Plasmodium falciparum (isolate 3D7)) (UniProt P62344). Kind of test: PfCDPK1 kinase inhibitors, biochemical, TCAMS library (AID 1159585).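 Note: inhibitors leave more ATP so luminescence rises with inhibition.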 The settings on record: recombinant PfCDPK1, Kinase-Glo ATP depletion luminescence.
Chain of Calcium-dependent protein kinase 1 (Plasmodium falciparum (isolate 3D7)) (P62344 whole entry, looked up): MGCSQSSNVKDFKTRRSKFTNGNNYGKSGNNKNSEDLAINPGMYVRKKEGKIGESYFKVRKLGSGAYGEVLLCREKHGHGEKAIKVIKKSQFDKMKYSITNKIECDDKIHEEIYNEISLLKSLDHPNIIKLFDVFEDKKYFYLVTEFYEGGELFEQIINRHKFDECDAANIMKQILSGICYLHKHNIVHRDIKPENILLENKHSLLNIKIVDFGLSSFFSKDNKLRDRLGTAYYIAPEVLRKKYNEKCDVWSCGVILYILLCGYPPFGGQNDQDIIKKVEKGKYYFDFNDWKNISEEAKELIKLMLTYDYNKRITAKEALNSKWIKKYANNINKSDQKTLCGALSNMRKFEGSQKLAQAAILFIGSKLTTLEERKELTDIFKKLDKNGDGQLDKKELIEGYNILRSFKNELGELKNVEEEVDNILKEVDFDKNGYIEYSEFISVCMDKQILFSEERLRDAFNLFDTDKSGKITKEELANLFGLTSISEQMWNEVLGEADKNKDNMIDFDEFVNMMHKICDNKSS
Regarding `CC1(C)N=C(N)N=C(N)N1OCCc1ccc(N)cc1`, the outcome was inactive.

As for `Cc1ccc(C(C(=O)Nc2ccc(N3CCNCC3)c(Cl)c2)c2ccccc2)cc1` (stereo not given), the outcome was inactive.

Turning to `Cc1ccc2[nH]c3ccccc3c(=O)c2c1`, the outcome was inactive.

With `COc1ccc2nccc(N3CCCN(CCNCc4ccc5c(n4)NC(=O)CS5)CC3)c2n1`, the outcome was inactive.

Take `O[C@@H](c1cccc2ccccc12)[C@@H]1CN(CCc2ccccc2)CC[C@@]1(O)c1ccccc1`: the result was inactive.

Consider `CC(C)(C)c1cc(NC(=O)c2ccc(Cl)c([N+](=O)[O-])c2)cc(C(C)(C)C)c1`, for which the outcome was inactive.

For the compound `Cc1cc(N[C@@H](Cc2ccccc2)C(=O)NCCOc2ccccc2)nc(NCCc2ccccc2)n1`, the result was inactive.

With `N#Cc1ccc(N2CCN(Cc3ccc(-c4ccc(-c5nc6ccc(F)cc6[nH]5)s4)cc3)CC2)nc1`, the result was inactive.

For `COc1ccc2nccc(NC(=O)C3(O)CCC(NCc4ccc5c(c4)NCCS5)CC3)c2n1` (stereo not given), the outcome was inactive.

Regarding `Cc1cccc(-n2nc(C)c3c2NC(=O)CC3C(=O)c2ccc(Cl)s2)c1` (stereo not given), the outcome was inactive.

Turning to `COc1ccc(C=NNc2cc(C)nc3c(C)cccc23)c2ccccc12`, the result was inactive.

For `NC(=NCCCCC1CCCCC1)c1cccc(C(N)=NCCCCC2CCCCC2)n1`, the result was inactive.

For `CC(C)c1ccc(CN2CCC(CNC(=O)c3cc(-c4cccc(Cl)c4)cs3)C2)cc1` (stereo not given), the result was inactive.

As to `OC1CCN(c2cc(-c3ccccn3)nc(-c3ccccn3)n2)CC1`, the result was inactive.

As for `Cc1cc(N[C@@H](Cc2ccccc2)C(=O)Nc2ccccc2)nc(NCCc2ccccc2)n1`, the result was inactive.

In the case of `CN1CCCC1CCNCc1cccc(-c2cnc(N(C)C3CCCCC3)nc2)c1` (stereo not given), the result was inactive.

`c1ccc(CN2CCCN(c3ccc4c(c3)CCN(Cc3ccc(-c5ncc[nH]5)cc3)CC4)CC2)cc1`: the result was inactive.

On to `N#Cc1ccc(-c2ccc(C(=O)NCCCCN3CCC(c4ccc5c(c4OCC(N)=O)CCCC5)CC3)cc2)cc1`, for which the outcome was inactive.

Turning to `CC(C)CNCc1cccc(-c2cccc(CN(CCCN3CCN(C)CC3)C(=O)Nc3ccccc3)c2)c1`, the outcome was inactive.

`O=C(NCCCCN1CCC(c2ccc3c(c2OCc2ccncc2)CCCC3)CC1)c1ccc(-c2ccc(C(F)(F)F)cc2)cc1`: the result was inactive.

`O=C(C=Cc1ccc(Br)cc1)N1CCC(CCN2CCC(c3c[nH]c4ccccc34)CC2)CC1`: the outcome was inactive.

In the case of `CC(=O)c1c(Cc2ccccc2Cl)c[nH]c1C`, the outcome was inactive.

As to `CN(C)CCOc1cc(NC(=O)Nc2ccc(-c3ccccc3)cc2Cl)ccc1I`, the result was inactive.

Take `CCOc1ccccc1CCNCC1CCN(CC2CCCCC2)CC1`: the result was inactive.

In the case of `c1ccc2c(c1)CN(CC1CC1)CC1(CCN(Cc3c[nH]c4cnccc34)CC1)O2`, the result was inactive.

Regarding `O=C(Nc1ccccc1C(F)(F)F)Nc1nn(Cc2c(F)cccc2Cl)cc1Br`, the result was inactive.

For the compound `CN1CCN(c2ccnc3ccc(NC(=O)Nc4cccc5c(-c6ccncc6)cccc45)cc23)CC1`, the result was inactive.

As to `O=C(COc1cccc([N+](=O)[O-])c1)Nc1ccc(-c2nc3ccccc3[nH]2)cc1`, the result was inactive.

As to `Cc1cccc2[nH]c(-c3ccc(-c4cccc(NC(=O)c5cnn6cccnc56)c4)cc3)nc12`, the outcome was inactive.

As for `O=C(C=Cc1ccc(F)cc1)N1CCN(S(=O)(=O)c2ccc(Cl)cc2)CC1`, the outcome was inactive.

In the case of `CCN(CC)c1ccc(C(=O)Cn2ccc(=N)cc2)cc1`, the outcome was inactive.

Regarding `COc1ccc2nc(C)cc(Nc3ccc(Oc4ccc5ccccc5c4Cl)c(Cl)c3)c2c1`, the outcome was inactive.

Turning to `COc1cccc(NC(=O)Nc2ccc(Nc3nc(C)cc(N(C)C)n3)cc2)c1`, the outcome was inactive.

As to `CC(C)Cc1nc(N2CCOCC2)c2nnn(Cc3ccccc3)c2n1`, the result was inactive.

Take `O=C([C@@H]1CCCCN1c1ccc([N+](=O)[O-])c2ccccc12)N1CCN(c2ncccn2)CC1`: the outcome was inactive.

Regarding `CN1CCC(N2CCN(c3ccc4c(=O)nc(CCc5cccc(F)c5F)n(CC(=O)N(C)Cc5ccc(-c6ccc(C(F)(F)F)cc6)cc5)c4n3)CC2)CC1`, the outcome was inactive.

`O=C(/C=C/c1ccc(Cl)c(Cl)c1)NCCCCCN1CCCC(C(=O)Nc2ccc(Cl)cc2)C1` (stereo not given): the outcome was inactive.

For the compound `COCCN1CCC(NCC(C)(C)c2nc(-c3ccc(Cl)c(O)c3)c(-c3ccncc3)[nH]2)CC1`, the result was inactive.

As for `CC(Nc1ncc(-c2ccsc2)c(-c2nccs2)n1)c1ccc2c(c1)OCCO2` (stereo not given), the outcome was inactive.

Turning to `CC1CC(NCCCNc2cc(=O)c3ccccc3[nH]2)c2c1cc(Cl)c(Cl)c2Cl` (stereo not given), the result was inactive.
